According to PubChem BioAssay (EPA / NIEHS):
Active and inactive are the calls of the source. The calls were made as follows: active = hit-call score of the fitted dose curve at least 0.9, where 1 is the maximum; inactive = score below 0.9.

Test: ATG_CMV_CIS: Attagene CIS-FACTORIAL HepG2 Assay for human CMV (Internal Marker) (AID 2282928);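 also: endpoint acts as a background internal control marker rather than a target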
Settings: HepG2 CMV promoter reporter, transcription factor profiling; actives raise or lower the signal
Protocol: ATG_CIS is a cell-based, multiplexed-readout assay that uses HepG2, a human liver cell line, with measurements taken at 24 hours after chemical dosing in a 24-well plate.ATG_CMV_CIS is one of 52 assay component(s) measured or calculated from the ATG_CIS assay. It is designed to make measurements of mRNA induction, a form of inducible reporter, as detected with fluorescence intensity signals by Reverse transcription polymerase chain reaction (RT-PCR) and Capillary electrophoresis technology.Data from the assay component ATG_CMV_CIS was analyzed into 1 assay endpoint. This assay endpoint, ATG_CMV_CIS, was analyzed with bidirectional fitting relative to DMSO as the negative control and baseline of activity. Using a type of inducible reporter, measures of mRNA for gain or loss-of-signal activity can be used to understand the background control at the transcription factor-level as they relate to the gene . Furthermore, this assay endpoint can be referred to as a secondary readout, because this assay has produced multiple assay endpoints where this one serves a background control function. To generalize the intended target to other relatable targets, this assay endpoint is annotated to the background measurement intended target family, where the subfamily is internal marker.
Human liver HepG2 cells are transiently transfected with multiple reporter transcription units (MRTUs) in 6-well plates using FuGene 6 reagent (Roche; 3 ml FuGene/1 mg DNA). The MRTU constructs are regulated by a cis-regulating element (promoter). […] A major difference between the CIS and TRANS system is that in CIS activities of endogenous TFs are measured, whereas the TRANS assay evaluates changes in activities of exogenous, chimeric NR-Gal4 proteins. […] At the end of 24 hour incubation, total RNA was isolated using TriZol reagent (Invitrogen). The isolated RNA is then reverse-transcribed using oligo(dT) primer and Mo-MLV reverse transcriptase (Invitrogen) with DNAse I (Ambion) treatment for 30 min. The one-tenth of the produced cDNA was amplified by PCR using Taq DNA polymerase (Invitrogen) and two reporter sequence-specific primers. The PCR products were fluorescently labeled by primer extension with 6-arboxyfluorescein (6-FAM) 5'-labeled reporter sequence-specific primer (2 min at 95 C, 20 s at 68 C and 10 min at 72 C) and these products were digested with 5U of HpaI (New England Biolabs) for 2h at 37 C. The fragments were purified using Qiaquick PCR columns (Qiagen), analyzed on an ABI 3130xL genetic analyzer (Applied Biosystems) with peak positions identified by using a set of X-rhodamine (ROX)-labeled MapMarker1000 molecular weight standards (BioVentures). The raw capillary electrophoresis data was processed using Attagraph software (Attagene).

outcome, inactive:
CN(C)Cc1cc(C(C)(C)C)c(O)c(C(C)(C)C)c1, C=C1CC[C@H]2C[C@@H]1C2(C)C, C1=CCC=C1, Cc1ccccc1S(N)(=O)=O, CC[N+](CC)(CC(=O)Nc1c(C)cccc1C)Cc1ccccc1, O=C(O)Cc1c[nH]c2ccccc12, O=C(O)c1ccccc1C(=O)O, C/C=C(\C)C(=O)OCC/C=C\CC, CCCCCCOC(=O)CCCCCCCC(=O)OCCCCCC, O=C(CC(C(=O)OC1CCCCC1)S(=O)(=O)O)OC1CCCCC1 (stereo not given), CC(C)(C)NC(=O)[C@@H]1CN(Cc2cccnc2)CCN1C[C@@H](O)C[C@@H](Cc1ccccc1)C(=O)N[C@H]1c2ccccc2C[C@H]1O, Clc1ccc(Sc2cc(Cl)c(Cl)cc2Cl)cc1, CCCCCCCCCC/C=C/C1CC(=O)OC1=O (stereo not given), CC[N+](CC)(CC(=O)Nc1c(C)cccc1C)Cc1ccccc1 (tested in a mixture with another compound), C=C(C)C(=O)OCC1CCCO1 (stereo not given), Cc1ccccc1S(=O)(=O)O, COc1ccccc1OCC(O)CO (stereo not given), Cc1cc2nc3c(=O)[nH]c(=O)nc-3n(C[C@H](O)[C@H](O)[C@H](O)CO)c2cc1C, OCCOCCOCCOCCOCCO, CCOC(=O)c1ccccc1, COc1ccc2ccccc2c1, O=C(O)c1nc(Cl)c(Cl)c(Cl)c1Cl, CCCN[C@H]1CCc2nc(N)sc2C1, NC(N)=Nc1nc(CSCCC(N)=NS(N)(=O)=O)cs1, CCCC(=O)OC, O=S(=O)(O)c1cccc2ccccc12, CC=CC(=O)O, CCCCCC[C@@H](O)C/C=C\CCCCCCCC(=O)O, CC(C)=CCOC(=O)c1ccccc1, O=C(OCc1ccccc1)c1ccccc1, C[Si](C)(C)O[Si](C)(C)O[Si](C)(C)C, CCO[Si](OCC)(OCC)c1ccccc1, NC(=O)c1ccc(N)cc1, CCCCCCCCCCCCCCCCCC[N+](C)(C)C, CCC(=O)OCc1ccc(OC)cc1, Oc1ccc(Cl)cc1C1CCCC1, CCCCCCC(O)CCCCCCCCCCC(=O)OC (stereo not given)

AC50, active:
Cc1cc(O)cc(C)c1Cl 37.3 µM, Oc1ccc(Oc2ccccc2)cc1 44.9 µM, Oc1cccc2ccccc12 100 µM
